Laboratory results from PubChem BioAssay (NCI).
Where “and” joins values, the source holds several entries; their conditions need not be identical. Equal entries are not always repeated. About 83,000 compounds went through this panel and 20% of them were active in at least one assay; those are over-represented in the sample as a whole.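 Growth was measured after 48 h exposure to one concentration of compound in 96-well plates. Values under 10 count as active.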 Calls of active or inactive are those of the source.

Key:
Experiment in all cases: NCI-60 one-dose screen, 48 h (100 = growth as untreated, 0 = no growth, -100 = all killed)
Conditions in all cases: 10 µM unless noted
[1] = system: SK-MEL-2 melanoma
[2] = system: EKVX NSCLC
[3] = system: SN12C renal
[4] = system: UO-31 renal
[5] = system: TK-10 renal
[6] = system: ACHN renal
[7] = system: CAKI-1 renal
[8] = system: A498 renal
[9] = system: CCRF-CEM leukemia
[10] = system: MOLT-4 leukemia

Measured: growth

C#CCOc1cccc(Nc2ncc3ncn(C4CCN(C(=O)CCl)C4)c3n2)c1 (stereo not given)
active: [5] -34.9% [6.25 µM] | [6] -31.2% [6.25 µM] | [9] -16.6% [6.25 µM] | [10] 5.59% [6.25 µM]
inactive: [1] 61.9% [6.25 µM] | [2] 91.3% [6.25 µM] | [3] 13.2% [6.25 µM] | [4] 29.9% [6.25 µM] | [7] 49.3% [6.25 µM] | [8] 89.2% [6.25 µM]

CCN(CC)CC(=O)Nc1ccc2ncnc(Nc3ccc(Oc4cccc(F)c4)c(Cl)c3)c2c1
inactive: [1] 90.9% | [2] 42.8% | [3] 67.8% | [4] 22% | [5] 51.9% | [6] 41.6% | [7] 46.6% | [8] 44.2% | [9] 46.8% | [10] 41.8%

NCCOCCOc1ccccc1
inactive: [1] 101% | [2] 106% | [3] 103% | [4] 86.8% | [5] 90.9% | [6] 106% | [7] 88.3% | [8] 97.3% | [9] 91.9% | [10] 101%

CCCCCCCCCCCCC[C@H](O)C[C@H](O)[C@H](C)N
inactive: [1] 113% [1.25 µM] | [2] 99.4% [1.25 µM] | [3] 105% [1.25 µM] | [4] 112% [1.25 µM] | [5] 137% [1.25 µM] | [6] 102% [1.25 µM] | [7] 110% [1.25 µM] | [8] 93.7% [1.25 µM] | [9] 25% [1.25 µM] | [10] 51.7% [1.25 µM]

Cc1c(CC(=O)OCCO)cc(-c2ccc(Cl)cc2)n1-c1ccccc1
inactive: [1] 103% | [2] 95.5% | [3] 92.4% | [4] 75.5% | [5] 115% | [6] 100% | [7] 87.6% | [8] 87.9% | [9] 99% | [10] 91.4%

CC12CCC(C(=O)CC1=O)C2(C)C (stereo not given)
inactive: [1] 110% | [2] 97.5% | [3] 102% | [4] 88.3% and 87.1% | [5] 100% and 105% | [6] 107% and 106% | [7] 101% and 97% | [8] 93.2% and 108% | [9] 103% and 96.8% | [10] 82.6% and 96.5%

CCCO/N=C/c1ccccn1
inactive: [1] 116% and 94.7% | [2] 108% and 96.8% | [3] 94.1% and 108% | [4] 89.5% and 93% | [5] 112% and 89.3% | [6] 104% and 100% | [7] 109% | [8] 101% and 117% | [9] 80.9% and 105% | [10] 124% and 102%

Nc1nc(CSc2n[nH]c(N)n2)nc(Nc2ccccc2)n1
inactive: [1] 106% | [2] 96.1% | [3] 101% | [4] 87.2% | [5] 99.1% | [6] 98.6% | [7] 87.6% | [8] 89.3% | [9] 45.9% | [10] 107%

COc1ccc2c(c1)c(C(=O)c1nc(-c3cn(C)c4ccccc34)no1)cn2C
inactive: [1] 101% | [2] 103% | [3] 89.5% | [4] 77.2% | [5] 91.7% | [6] 95.9% | [7] 94.1% | [8] 87.7% | [9] 87.9% | [10] 94.2%

O=C1C(=C(O)c2ccccc2)C(=O)c2ccccc21
inactive: [1] 105% | [2] 104% | [3] 102% | [4] 85.5% | [5] 111% | [6] 103% | [7] 92.9% | [8] 123% | [9] 73.7% | [10] 116%

CONC1=Nc2cc(NC(N)=NCc3ccccc3)c(N(C)C3CCCCC3)cc2OC1
inactive: [1] 91.5% | [2] 62% | [3] 64.8% | [4] 75.5% | [5] 82.3% | [6] 79.1% | [7] 93.7% | [8] 82.4% | [9] 68.2% | [10] 54.2%

Cc1ccc(S(=O)(=O)OC[C@@]2(C)CC[C@]3(C)CC[C@]4(C)C(=C3C2)C=C[C@@H]2[C@@]3(C)CCCNC(C)(C)[C@@H]3CC[C@]24C)cc1
active: [1] 9.43% | [3] 7.76% | [6] -46.6% | [7] 1.61% | [9] 0.849% | [10] -24.8%
inactive: [2] 88.9% | [4] 71.6% | [5] 68.6% | [8] 104%

O=C(CCN1CCOCC1)Nc1cccc(-n2cc(-c3ccncc3)c(-c3ccc(Cl)c(O)c3)n2)c1
inactive: [1] 14.8% | [2] 55.7% | [3] 42.8% | [4] 41.9% | [5] 54.5% | [6] 34.2% | [7] 38.6% | [8] 10.9% | [9] 17.7% | [10] 28.6%

COc1ccc(-c2cc3cnc4ccccc4c3oc2=O)cc1
inactive: [1] 120% | [2] 101% | [3] 100% | [4] 88.7% | [5] 99.2% | [6] 106% | [7] 89.7% | [8] 93.1% | [9] 89% | [10] 104%

O=C(Cn1cc(CN2CCN(c3ccnc4cc(Cl)ccc34)CC2)nn1)Nc1cccc([N+](=O)[O-])c1
inactive: [1] 97.1% | [2] 94.4% | [3] 92.9% | [4] 63.4% | [5] 105% | [6] 87.7% | [7] 76.4% | [8] 90.7% | [9] 33.8% | [10] 80%

COc1nc(=O)n(C2C=CC(=O)O2)cc1F (stereo not given)
inactive: [1] 106% | [2] 78.4% | [3] 94.8% | [4] 56.3% | [5] 61.3% | [6] 31.7% | [7] 40.1% | [8] 97.9% | [9] 48.7% | [10] 33.5%

O=c1ccc2nc(-c3ccccn3)nn(-c3ccccc3)c-2c1
inactive: [1] 106% | [2] 115% | [3] 84.6% | [4] 40.1% | [7] 72.5% | [8] 91.9%
active: [5] -70.9% | [6] -84.7% | [9] 8.49% | [10] 5.56%

Cc1ccc(/C=C/c2c(C(=O)/C=C/c3ccccc3)c(C)nc3ccccc23)cc1
inactive: [2] 46.5% | [3] 36.9% | [4] 18.4% | [5] 29.3% | [7] 22.3% | [8] 59.3%
active: [1] 2.34% | [6] 8.19% | [9] 5.43% | [10] 6.13%

O=C1/C(=C/c2cn(-c3ccccc3)nc2-c2ccccc2)SC(=S)N1c1ccccc1
inactive: [1] 110% | [2] 99% | [3] 90.7% | [4] 82.3% | [5] 106% | [6] 95.5% | [7] 87.2% | [8] 91.1% | [9] 101% | [10] 109%

O=C1/C(=C/c2ccc(-c3cccc(C(F)(F)F)c3)o2)SC(=S)N1CCc1ccc(O)cc1
inactive: [1] 56.4% | [2] 89% | [3] 75.1% | [4] 52.9% | [5] 94.1% | [6] 87.4% | [7] 53.8% | [8] 65.3% | [9] 14% | [10] 37%

CC(=O)c1c(C)nc2ccccc2c1/C=C/c1cccc(C)c1
inactive: [1] 36.2% | [2] 71.5% | [3] 67.7% | [4] 56.4% | [5] 79.9% | [6] 73.7% | [7] 46.3% | [8] 50.1% | [9] 54.4% | [10] 31%

CCOC(=O)C(=CCC(C)C)C(=O)OCC
inactive: [1] 113% | [2] 112% | [3] 90.5% | [4] 78.5% | [5] 121% | [6] 103% | [7] 99.4% | [8] 76.2% | [9] 108% | [10] 98.1%

CCCNNC(=O)/C=C/c1ccc(CNCCc2c(C)[nH]c3ccccc23)cc1
inactive: [1] 13.7% [2.5 µM] | [2] 50.4% [2.5 µM] | [3] 26.3% [2.5 µM] | [4] 13.8% [2.5 µM] | [9] 27.6% [2.5 µM] | [10] 13.3% [2.5 µM]
active: [5] -16.2% [2.5 µM] | [6] -15.4% [2.5 µM] | [7] -4.92% [2.5 µM] | [8] -37.6% [2.5 µM]
